Screens as filed in PubChem BioAssay.
Only some compounds are listed: those with a hit (about 27% of all), similar ones and a draw of the others.
CYP2C9 act = CYP2C9 (human) activation. actives 1.4% (n = 96,000). P11712. recombinant CYP2C9, luciferin-H conversion, luminescence; active compounds read high; factor 1 = untreated enzyme, 0 = blocked. AID 1024. activation factor at 5 µM;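 active = activation factor of 2 or more for CYP2C9 at a 5 µM dose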;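 also: 0 = sulfaphenazole-blocked wells and 1 = vehicle-only wells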
CYP2C19 act = cytochrome P450 2C19 (human) activation; P33261; recombinant CYP2C19, luciferin-H EGE luminescence; active compounds read high; 0 = fully inhibited enzyme, 1 = untreated enzyme; activation factor at 5 µM; 96,000 tested, under 10 active; AID 1025;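 active = activation factor of at least 2 at 5 µM in the primary screen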;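 also: 0 = wells with 2.5 mM tranylcypromine and 1 = vehicle-only wells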
Target sequence (P33261 whole entry, looked up): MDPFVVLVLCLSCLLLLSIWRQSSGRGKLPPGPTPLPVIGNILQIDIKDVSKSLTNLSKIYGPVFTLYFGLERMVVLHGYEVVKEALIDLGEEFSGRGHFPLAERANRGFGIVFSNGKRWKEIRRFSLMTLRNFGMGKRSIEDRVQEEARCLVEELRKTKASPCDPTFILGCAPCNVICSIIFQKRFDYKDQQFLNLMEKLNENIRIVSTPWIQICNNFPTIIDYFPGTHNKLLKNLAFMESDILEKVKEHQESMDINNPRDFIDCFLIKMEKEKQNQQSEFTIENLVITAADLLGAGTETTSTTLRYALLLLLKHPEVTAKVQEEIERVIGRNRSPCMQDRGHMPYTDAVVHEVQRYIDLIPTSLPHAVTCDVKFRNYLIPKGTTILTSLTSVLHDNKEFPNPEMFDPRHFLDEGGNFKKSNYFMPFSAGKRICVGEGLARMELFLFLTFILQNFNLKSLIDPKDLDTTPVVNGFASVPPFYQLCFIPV
Cav3 T inh = inhibitors of human Cav3.2 T-type calcium channel | Cav3.2-expressing cells, Fluo-4 calcium fluorescence FDSS; active compounds read low | actives 4% (n = 100,000) | B-score at 10 µM | O95180;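 active = single-dose well whose peak fluorescence ratio is a statistical outlier from its plate by either plate-standardised score or position-corrected B-score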
CYP2C9 inhib = human CYP2C9 inhibition | P11712 | CYP2C9 Supersomes, luciferin-H conversion, luminescence | inhibition, % at 5 µM | actives 20% (n = 96,000);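 active = blocking of liver enzyme CYP2C9 beyond about 50% at 5 µM, limit read from the data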
CYP2C19 inh = inhibitors of human CYP2C19. P33261. CYP2C19 Supersomes, luciferin-H EGE luminescence, 30 min. inhibition, % at 5 µM. actives 21% (n = 96,000). AID 778;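 active = CYP2C19 inhibition above a set limit at 5 µM in the primary screen, cut at about 50% in these data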;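 also: plate controls were negative control wells for no effect and 2.5 mM tranylcypromine positive control for full effect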
Numbers without * were called inactive.

`c1ccc(-c2cc(CSc3nc4ccccc4[nH]3)on2)cc1` gave CYP2C9 act 0.4, CYP2C19 act 0.7, Cav3 T inh -3.2, CYP2C9 inhib 62* and CYP2C19 inh 28.
Screening Nc1nnc(SCc2cccc(C(F)(F)F)c2)s1 returned CYP2C9 act 1.3, CYP2C19 act 0, Cav3 T inh 0.52, CYP2C9 inhib -26 and CYP2C19 inh 96*.
Screening CCOC(=O)C1=C(CCc2ccccc2)NC(=O)NC1c1ccc(C#N)cc1 (stereo not drawn) returned Cav3 T inh -0.27.
CCN(CC)S(=O)(=O)c1ccc(S(=O)(=O)N(CC(=O)Nc2ccccc2)Cc2ccco2)cc1 was read as Cav3 T inh -1.
Clc1ccc(-n2ncc3c(NCCN4CCOCC4)ncnc32)cc1 was read as CYP2C9 act 1, CYP2C19 act 0.9, Cav3 T inh 0.64, CYP2C9 inhib 2 and CYP2C19 inh 13.
For COc1ccc(OC2C(=O)N(Cc3ccc4c(c3)OCO4)C2c2sccc2C)cc1 (stereo not drawn) the results were CYP2C9 act 0.3, CYP2C19 act 0.3, Cav3 T inh -2.5, CYP2C9 inhib 69* and CYP2C19 inh 74*.
Screening COc1ccccc1N1CCN(Cc2nc3ccsc3c(=O)[nH]2)CC1 returned CYP2C9 act 0.9, CYP2C19 act 0.9, Cav3 T inh 0.8, CYP2C9 inhib 11 and CYP2C19 inh 10.
Screening Cc1ccnc2nc(C(=O)OCCOc3cccc(Br)c3)nn12 returned CYP2C9 act 1, CYP2C19 act 0.9, Cav3 T inh 0.58, CYP2C9 inhib -2 and CYP2C19 inh 9.
O=C(O)CCCSCC(=O)Nc1ccccc1 was read as CYP2C9 act 1.2, CYP2C19 act 1, Cav3 T inh 0.35, CYP2C9 inhib -17 and CYP2C19 inh 2.
`COc1cc(C2Nc3cccc4cccc(c34)N2)ccc1OC(C)=O` gave CYP2C9 act 0.9, CYP2C19 act 0.5, Cav3 T inh -0.81, CYP2C9 inhib 12 and CYP2C19 inh 47.
Screening O=C1CC(N(Cc2ccco2)C(=O)Nc2ccc(F)cc2)C(=O)N1c1ccc(F)cc1 (stereo not drawn) returned CYP2C9 act 0.5, CYP2C19 act 0.2, Cav3 T inh -1, CYP2C9 inhib 52* and CYP2C19 inh 80*.
`CC1CCN(C(=O)C2CCN(S(=O)(=O)c3cccc4nonc34)CC2)CC1` gave CYP2C9 act 0.9, CYP2C19 act 0.6, Cav3 T inh 0.7, CYP2C9 inhib 7 and CYP2C19 inh 43.
For O=C(Cn1c(C2CC2)nc2ccccc2c1=O)Nc1ccc(Br)cc1 the results were CYP2C9 act 0.5, CYP2C19 act 0.4, Cav3 T inh -2.4, CYP2C9 inhib 51* and CYP2C19 inh 56*.
Cn1cnnc1SCC(=O)N1CCC(Cc2ccccc2)CC1 was read as CYP2C9 act 1, CYP2C19 act 0.2, Cav3 T inh 0.46, CYP2C9 inhib 1 and CYP2C19 inh 77*.
For CCNCc1cc(OCC)c(OCC(=O)NCCc2ccccc2)cc1Cl the results were CYP2C9 act 0.8, CYP2C19 act 0.1, Cav3 T inh 1.2, CYP2C9 inhib 19 and CYP2C19 inh 88*.
`COCCn1c(-c2ccc(Cl)cc2)cnc1SCC(=O)NCc1cccs1` gave CYP2C9 act 0.1, CYP2C19 act 0.1, Cav3 T inh -3.3, CYP2C9 inhib 86* and CYP2C19 inh 92*.
Screening COc1ccc(-c2ccc(-c3nnc(-c4cc(OC)ccc4OC)o3)cc2)cc1 returned CYP2C9 act 0.9, CYP2C19 act 0.6, CYP2C9 inhib 5 and CYP2C19 inh 38.
Screening CCOc1ccc(C(=O)c2ccncc2)cc1 returned CYP2C9 act 0.2, CYP2C19 act 0.1, Cav3 T inh 0.44, CYP2C9 inhib 75* and CYP2C19 inh 87*.
`CCN1CCN(C(=O)c2ccccc2N(Cc2ccccc2)S(C)(=O)=O)CC1` gave CYP2C9 act 1.1, CYP2C19 act 0.9, Cav3 T inh 0.69, CYP2C9 inhib -7 and CYP2C19 inh 6.
`Nc1cccc(S(=O)(=O)c2cccc(N)c2)c1` gave CYP2C9 act 3*, CYP2C19 act 0.9, Cav3 T inh 0.2, CYP2C9 inhib -201 and CYP2C19 inh 7.
Screening CC(=O)Nc1ccc(S(=O)(=O)N2CCN(C(=O)Cc3ccccc3)CC2)cc1 returned Cav3 T inh 0.41.
C=CCNc1nc2ccccc2nc1NS(=O)(=O)c1cccs1 was read as CYP2C9 act 0.1, CYP2C19 act 1, Cav3 T inh -0.012, CYP2C9 inhib 93* and CYP2C19 inh -2.
Screening Cc1cccc(Cn2c(=O)n(Cc3ccco3)c(=O)c3ccccc32)c1 returned CYP2C9 act 0.4, CYP2C19 act 0.9, Cav3 T inh -3, CYP2C9 inhib 62* and CYP2C19 inh 9.
Cc1onc(-c2ccccc2Cl)c1C(=O)Nc1cccc(-c2cn3cccnc3n2)c1 was read as CYP2C9 act 0.2, CYP2C19 act 0.4, Cav3 T inh -0.34, CYP2C9 inhib 85* and CYP2C19 inh 62*.
For CN(C)c1ccc(C(=O)OCC(=O)NC2CCCCC2)cc1 the results were CYP2C9 act 0.9, CYP2C19 act 0.1, Cav3 T inh 0.31, CYP2C9 inhib 13 and CYP2C19 inh 88*.
Cc1ccc(N2C(=O)[C@@H]3[C@H](C2=O)[C@H]2C=CC=NN2[C@@H]3C(=O)Nc2ccc(Cl)cc2)cc1 was read as CYP2C9 act 0.7, CYP2C19 act 0.9, Cav3 T inh -0.94, CYP2C9 inhib 33 and CYP2C19 inh 9.
For Cc1[nH]ccc(=O)c1OCc1c(Cl)cccc1Cl the results were CYP2C9 act 0.8, CYP2C19 act 0.9, Cav3 T inh -0.17, CYP2C9 inhib 18 and CYP2C19 inh 12.
Cc1ccc(/C=c2\s/c(=C(/C#N)C(=O)N3CCCC3)n(Cc3ccco3)c2=O)s1 was read as CYP2C9 act 0.8, CYP2C19 act 0.9, Cav3 T inh -0.64, CYP2C9 inhib 23 and CYP2C19 inh 13.
For CCOc1ccccc1N1CCN(C(=O)Nc2ccc(F)c(Cl)c2)CC1 the results were CYP2C9 act 1.1, CYP2C19 act 0.8, Cav3 T inh -4.1*, CYP2C9 inhib -13 and CYP2C19 inh 24.
O=C(Cn1c(=O)c2c(ncn2Cc2ccccc2)n(Cc2ccccc2)c1=O)N1CCCC1 was read as CYP2C9 act 0.5, CYP2C19 act 0.3, Cav3 T inh 0.85, CYP2C9 inhib 49 and CYP2C19 inh 67*.
Screening CC1=C(C(=O)N2CCc3ccccc32)C2(CCC(C)CC2)OC1=O (stereo not drawn) returned CYP2C9 act 0.7, CYP2C19 act 0.7, Cav3 T inh 0.33, CYP2C9 inhib 30 and CYP2C19 inh 30.
`CCOc1cccc(-c2nnc3sc(-c4cc(OC)c(OC)c(OC)c4)nn23)c1` gave CYP2C9 act 0.4, CYP2C19 act 0.6, CYP2C9 inhib 63* and CYP2C19 inh 36.
